Here are results for 17 compounds from PubChem BioAssay.

Test [1] relates to Wnt5a (protein binding on small-molecule microarray). Nature of the test: small molecules binding Wnt5a protein – biophysical, small-molecule microarray, 635/667 nm fluorescence, primary screen (AID 1142).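 Note: fluorescence read at 667 nm with signal to noise per printed feature.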 As to conditions: 635 nm fluorescence, higher = more signal.
A short description of test [2]: ATP-based viability of Huh7 replicon cells – cell-based, CellTiter-Glo luminescence, basal, 48 h, cytotoxicity control for HCV replication inhibitor project, primary screen (AID 1143).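 Note: Huh7 hepatoma cells carrying a hepatitis C replication reporter with no stimulus; test concentration not given here.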 As to conditions: higher = more signal, called active from +8 up or from −8 down.
A short description of test [3]: Pseudomonas biofilm growth suppression – PAO1 strain, BacTiter-Glo luminescence, LB-PBS, primary screen (AID 1144). Conditions: P. aeruginosa PAO1 biofilm, 12 h, higher = more signal.
A short description of test [4]: basal CRE-LacZ reporter activity in PC12 – cell-based, unstimulated, primary screen (AID 1145). As to conditions: no forskolin, luminescence, 4.5 h, higher = more signal, called active from +8 up or from −8 down.
The nature of test [5]: forskolin-driven CRE-LacZ activity in PC12 – cell-based, CRE-LacZ reporter, forskolin-stimulated, primary screen (AID 1146).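 Note: PC12 cells with 6xCRE LacZ reporter stimulated by forskolin 10 µM; beta-galactosidase reporter signal reflecting CREB driven transcription.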 As to conditions: luminescence, 4.5 h, higher = more signal, called active from +8 up or from −8 down.
The target of test [6] is Streptavidin (Streptomyces avidinii) (UniProt P22629). Put plainly: compounds binding control protein streptavidin – biophysical, small-molecule microarray, 635/667 nm fluorescence, artefact control for SMM compound annotation, primary screen (AID 1147).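 Note: signal reflects streptavidin binding to arrayed compounds as a control protein.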 Conditions: higher = more signal.
The nature of test [7]: probe aInhba binding on compound microarray – biochemical, small-molecule microarray, 635/667 nm fluorescence, primary screen (AID 1148).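 Note: score merges 667nm spot fluorescence with signal-to-noise for antibody binding to printed compounds.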 As to conditions: higher = more signal.
Test [8] has as its target Torsin-1A (Homo sapiens) (UniProt O14656). Nature of the test: TOR1A wild-type binding on microarray – cell lysate, small-molecule microarray, lysate, 635/667 nm, primary screen (AID 1149). As to conditions: COS7 hTOR1A-WT lysate, 635 nm fluorescence, higher = more signal.
Test [9] has the same target. Put plainly: torsin A mutant lysate binding on microarrays – cell lysate, small-molecule microarray, COS7 lysate, 635/667 nm fluorescence, primary screen (AID 1150).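 Note: score pools 667 nm emission and signal to noise measuring lysate protein binding.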 As to conditions: COS7 hTOR1A mutant lysate, 635 nm fluorescence, higher = more signal.
In test [10] the test system is Sonic hedgehog protein (Shh). Put plainly: Sonic hedgehog microarray binding compounds – biochemical, small-molecule microarray, 635/667 nm fluorescence, primary screen (AID 1151).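 Note: Shh protein binding to compounds spotted on small-molecule microarray slides; score combines spot fluorescence intensity with signal-to-noise across triplicate slides.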 Conditions: 635 nm fluorescence, higher = more signal.

The source made the active and inactive calls. Unless noted, the rule behind the calls is not given here.

Sequence of Streptavidin (Streptomyces avidinii) (P22629 whole entry, looked up): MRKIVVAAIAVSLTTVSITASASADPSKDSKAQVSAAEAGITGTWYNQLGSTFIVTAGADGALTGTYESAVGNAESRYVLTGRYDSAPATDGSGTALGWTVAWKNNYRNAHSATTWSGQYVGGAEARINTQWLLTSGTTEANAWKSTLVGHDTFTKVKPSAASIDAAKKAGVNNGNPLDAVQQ
Sequence of Torsin-1A (Homo sapiens) (O14656 whole entry, looked up): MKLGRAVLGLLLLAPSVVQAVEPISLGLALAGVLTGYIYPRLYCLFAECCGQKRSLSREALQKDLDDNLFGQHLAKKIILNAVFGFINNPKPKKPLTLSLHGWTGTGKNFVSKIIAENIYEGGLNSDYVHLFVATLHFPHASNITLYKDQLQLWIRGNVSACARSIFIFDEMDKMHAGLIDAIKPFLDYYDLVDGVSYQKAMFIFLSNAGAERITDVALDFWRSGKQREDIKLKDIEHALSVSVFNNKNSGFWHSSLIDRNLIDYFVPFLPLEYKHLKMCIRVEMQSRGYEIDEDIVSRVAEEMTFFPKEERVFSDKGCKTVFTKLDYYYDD

Consider `Cc1ccc(S(=O)(=O)N2CC(C(=O)O)=CCC2c2ccccc2)cc1` (stereo not given), for which the composite z-score in test [1] was -0.0669; in test [6], -0.134; in [7], -0.128; in the test with Torsin-1A (Homo sapiens) [8], 1.08; with Torsin-1A (Homo sapiens) [9], -0.307; in test [10], -0.861. Also, the z-score in [2] was 0.0982 (inactive); in test [3] it was -0.153 (inactive); in [4], -0.266 (inactive); in [5], 0.222 (inactive).
Consider `CCOC(=O)C1=C[C@@H](C(C)(C)C)N(S(=O)(=O)c2ccc(C)cc2)[C@H]1c1ccc(Cl)c(Cl)c1`, for which the composite z-score was found to be 0.28 in [1]; 1.04 in test [6]; 0.196 in [7]; 0.126 in the test with Torsin-1A (Homo sapiens) [8]; 0.837 in the test with Torsin-1A (Homo sapiens) [9]; 0.202 in test [10]. For the same compound, the z-score in [2] is -4.01 (inactive); in [3], 0.599 (inactive); in [4] it was 0.229 (inactive); in test [5], 0.303 (inactive).
Turning to `CCCCC(=C=CC[C@H](O)c1ccccc1OCCO)C[C@H](O)c1cc(Cl)cc(Cl)c1O`, the composite z-score in test [1] was 0.121; in test [6], -0.18; in test [7], -0.0471; in the test with Torsin-1A (Homo sapiens) [8], 0.873; with Torsin-1A (Homo sapiens) [9], 0.234; in test [10] it was 0.66. Also, the z-score in test [2] was -0.433 (inactive); in test [3], -0.0417 (inactive); in [4] it was 7.91 (inactive); in test [5], 1.57 (inactive).
As for `C/C=C/[C@H](CCn1cc([C@H](O)c2ccccc2)nn1)[Si](C)(C)c1ccc(OC)cc1`, the composite z-score is -0.582 in test [1]; -0.832 in test [6]; -0.263 in [7]; 0.0596 with Torsin-1A (Homo sapiens) [8]; -0.57 with Torsin-1A (Homo sapiens) [9]; -0.478 in test [10]. For the same compound, the z-score is -1 (inactive) in test [2], 0.303 (inactive) in [3], -0.272 (inactive) in test [4] and 0.0712 (inactive) in test [5].
For `CN1C(=O)C2C(C1=O)C1C=C(c3ccc(CO)cc3)C2C(C2CC2)N1Cc1sc2ccccc2c1Cl` (stereo not given), the composite z-score was 0.567 in [1]; 2.1 in test [6]; 0.432 in test [7]; 1.08 with Torsin-1A (Homo sapiens) [8]; 1.57 with Torsin-1A (Homo sapiens) [9]; 0.25 in [10]. Also, the z-score is -3.96 (inactive) in test [2], 0.277 (inactive) in [3], 2.75 (inactive) in [4] and -0.825 (inactive) in test [5].
In the case of `CC(C)CNC(=O)[C@@]1(C)c2ccccc2C(=O)N(C(C)C)[C@H]1c1ccc(CO)cc1`, the composite z-score in [1] was -0.16; in test [6], -1.36; in test [7], -0.187; in the test with Torsin-1A (Homo sapiens) [8], -0.633; in the test with Torsin-1A (Homo sapiens) [9] it was -1.63; in test [10] it was -0.542. For the same compound, the z-score was 1.09 (inactive) in test [2], 0.15 (inactive) in [3], -0.179 (inactive) in test [4] and -0.568 (inactive) in [5].
In the case of `CC(C)(C)OC(=O)CC[C@]1(C(=O)NCC(O)CO)N=C(c2ccc(OCCCO)cc2)O[C@H]1c1ccccc1CN=[N+]=[N-]` (stereo not given in full), the composite z-score in test [1] was 0.921; in test [6] it was 1.63; in [7] it was 0.496; with Torsin-1A (Homo sapiens) [8], 0.399; with Torsin-1A (Homo sapiens) [9] it was 2.06; in test [10], -0.535. The z-score is 0.168 (inactive) in test [2], -1.35 (inactive) in [3], 0.0594 (inactive) in test [4] and -0.209 (inactive) in [5].
Turning to `[N-]=[N+]=Nc1ccccc1[C@H]1OC(c2ccc(OCCCO)cc2)=N[C@@]1(CCS(=O)(=O)c1ccccc1)C(=O)N1CCOCC1`, the composite z-score in [1] was 1.48; in test [6], 0.877; in test [7], 0.496; with Torsin-1A (Homo sapiens) [8], 0.35; with Torsin-1A (Homo sapiens) [9], 0.923; in test [10] it was 0.836. Moreover, the z-score in [2] was -2.5 (inactive); in test [3] it was 0.385 (inactive); in test [4] it was 0.937 (inactive); in test [5] it was 0.28 (inactive).
Consider `COc1c(C)cc(-c2cc3c(c(-c4ccccc4)n2)[Si](C(C)C)(C(C)C)O[C@H]3c2ccccc2)cc1C`, for which the composite z-score in [1] is -0.0797; in [6], -0.0096; in test [7], -0.119; in the test with Torsin-1A (Homo sapiens) [8] it was -0.381; with Torsin-1A (Homo sapiens) [9], -0.22; in test [10], 0.618. Besides, the z-score is 0.393 (inactive) in test [2], -0.0188 (inactive) in test [3], -0.244 (inactive) in test [4] and -0.0226 (inactive) in test [5].
As to `CCCCCCCCCCC(O)C1C=CC2C(=O)N(c3ccccc3)C(=O)C2N1Nc1ccc([N+](=O)[O-])cc1` (stereo not given), the composite z-score in test [1] was 0.207; in test [6], 0.811; in test [7] it was -0.0059; with Torsin-1A (Homo sapiens) [8] it was 0.0415; with Torsin-1A (Homo sapiens) [9], 0.227; in test [10], 0.358. In addition, the z-score in [2] was -2.71 (inactive); in [3], -0.214 (inactive); in [4], 0.285 (inactive); in [5], 0.925 (inactive).
Regarding `C[n+]1ccc2ccc(O)cc2c1`, the composite z-score is 0.247 in test [1]; -0.426 in [6]; -0.0405 in test [7]; 2.27 with Torsin-1A (Homo sapiens) [8]; 1.19 with Torsin-1A (Homo sapiens) [9]; 1.95 in [10]. The z-score was -0.289 (inactive) in test [2], 0.125 (inactive) in [3], 0.389 (inactive) in test [4] and -0.287 (inactive) in [5].
For the compound `Cc1ccc(N2C(=O)c3ccccc3[C@](C)(C(=O)NCCN3CCOCC3)[C@@H]2c2ccc(CO)cc2)nc1`, the composite z-score in test [1] was -0.538; in [6] it was -0.932; in test [7], -0.211; with Torsin-1A (Homo sapiens) [8], -2.51; in the test with Torsin-1A (Homo sapiens) [9], -1.62; in [10], 0.465. Further, the z-score in test [2] was -0.28 (inactive); in test [3] it was -0.398 (inactive); in test [4], -0.258 (inactive); in test [5] it was -0.37 (inactive).
For the compound `O=C1OCCC/C=C\[C@H]2OC34C=CCN(CCN5CCOCC5)C(=O)[C@H]3N(CCO)C(=O)[C@@H]4C12` (stereo not given in full), the composite z-score in test [1] was -0.425; in test [6] it was -0.671; in [7], -0.203; in the test with Torsin-1A (Homo sapiens) [8] it was -0.176; with Torsin-1A (Homo sapiens) [9], -0.506; in [10] it was -0.703. Also, the z-score in test [2] is 0.364 (inactive); in test [3] it was 0.145 (inactive); in [4] it was -0.342 (inactive); in test [5], 0.0806 (inactive).
Consider `COCCOC(=O)N1C(=O)[C@@]2(c3cc(C#Cc4ccc(OC)cc4)ccc31)[C@H](c1ccc(O)cc1)N1[C@H](c3ccccc3)[C@H](c3ccccc3)OC(=O)[C@H]1[C@@H]2C(=O)N1CCN(c2ncccn2)CC1`, for which the composite z-score in test [1] is -0.0114; in test [6], 0.0875; in test [7] it was 0.199; with Torsin-1A (Homo sapiens) [8], 0.487; in the test with Torsin-1A (Homo sapiens) [9], 0.651; in [10], 0.982. Also, the z-score in test [2] is -0.949 (inactive); in test [3], -0.166 (inactive); in [4], -0.114 (inactive); in [5] it was 0.75 (inactive).
On to `CC(C)[Si]1(C(C)C)O[C@@H](c2ccccc2)c2cc(-c3ccc(-c4ccc(Cl)c(Cl)c4)o3)nc(CCc3ccccc3)c21`, for which the composite z-score was -0.306 in [1]; -0.549 in test [6]; -0.204 in [7]; -0.555 in the test with Torsin-1A (Homo sapiens) [8]; -0.181 with Torsin-1A (Homo sapiens) [9]; -0.74 in test [10]. Moreover, the z-score in test [2] was -1.03 (inactive); in test [3] it was 0.251 (inactive); in test [4], 0.367 (inactive); in test [5], 1.52 (inactive).
`C=CCN1C(=O)[C@@]2(O[C@@H](CCO)[C@H]([Si](C)(C)c3ccc(OC)cc3)[C@H]2C)c2cc(NC(C)=O)ccc21`: the composite z-score in [1] was 0.303; in [6], -0.0236; in test [7] it was 0.0982; with Torsin-1A (Homo sapiens) [8] it was 0.31; in the test with Torsin-1A (Homo sapiens) [9] it was 0.364; in [10], 1.85. Besides, the z-score in [2] was -4.72 (inactive); in test [3] it was 0.445 (inactive); in [4], 7.68 (inactive); in test [5], 0.766 (inactive).
`O=C(NCC(O)CO)[C@]1(CCS(=O)(=O)c2ccccc2)N=C(c2ccc(OCCCO)cc2)O[C@@H]1c1ccccc1` (stereo not given in full): the composite z-score in [1] is 0.299; in [6], 1.03; in [7], -0.0567; in the test with Torsin-1A (Homo sapiens) [8], 0.499; with Torsin-1A (Homo sapiens) [9], 1.48; in test [10] it was -1.05. Moreover, the z-score in test [2] was -0.084 (inactive); in [3], 0.295 (inactive); in [4], 0.596 (inactive); in test [5] it was -0.0842 (inactive).
